According to PubChem BioAssay (Tox21):
Results filed as inconclusive are left out. Active and inactive are the calls of the source. Calls come from the whole dose curve; as a rule, active = well fitted curve in the direction sought with a large enough effect in the repeat runs; inconclusive = weak or mixed curves; inactive = no such curve, though single readings can be large; an effect the other way counts as inactive or inconclusive.

Legend:
[1] = qHTS RealTime-Glo MT Cell Viability Assay in HepG2 cells - 40 hour (AID 1224870); note: nearly all actives have a fitted effect of over 50% in size
How it was run: (§1)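 HepG2 cells (600/well) mixed with RealTime-Glo MT reagent, settled 5 h at 37 C/5% CO2 before compound addition. Nonlytic NanoLuc luminescence from viable-cell prosubstrate reduction read repeatedly during 40 h treatment at 37 C.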

[2] = A CellTox Green Cytotoxicity Assay to monitor cytotoxicity in HEK293 cells - 40 hour (AID 1224871); note: nearly all actives have a fitted effect of over 45% in size
How it was run: (§2)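 Fluorescence intensity, read at 0, 8, 16, 24, 32 and 40 h of compound treatment, reflected dye binding to DNA of dead HEK293 cells; compounds (23 nL, DMSO) were added 5 h after plating cells with reagent.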

[3] = qHTS RealTime-Glo MT Cell Viability Assay in HepG2 cells - 8 hour (AID 1224873); note: nearly all actives have a fitted effect of over 55% in size
How it was run: as §1

[4] = qHTS RealTime-Glo MT Cell Viability Assay in HEK293 cells - 40 hour (AID 1224874); settings: RealTime-Glo luminescence; max response: stronger effect = lower value; note: nearly all actives have a fitted effect of over 50% in size
How it was run: (§3)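 Viable HEK293 cells reduce a cell-permeant prosubstrate; the product diffuses out and is consumed by NanoLuc in the medium to give light. Compounds went in after a 5 h incubation and plates were read over the treatment course.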

[5] = A CellTox Green Cytotoxicity Assay to monitor cytotoxicity in HEK293 cells - 24 hour (AID 1224875); note: series mostly up to about 77 µM; nearly all actives have a fitted effect of over 45% in size
How it was run: as §2

[6] = A CellTox Green Cytotoxicity Assay to monitor cytotoxicity in HepG2 cells - 16 hour (AID 1224876); note: nearly all actives have a fitted effect of over 45% in size
How it was run: (§4)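 Using 1536-well format, dye-containing HepG2 suspension was seeded, allowed 5 h at 37 C/5% CO2, dosed by pintool with compounds, positive and negative controls, and imaged for fluorescence across 40 h.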

[7] = qHTS RealTime-Glo MT Cell Viability Assay in HepG2 cells - 32 hour (AID 1224877); note: nearly all actives have a fitted effect of over 55% in size
How it was run: (§5)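 Cells + NanoLuc/prosubstrate dispensed (600 cells/well) → 5 h at 37 C/5% CO2 → compounds in DMSO transferred → 40 h incubation at 37 C, luminescence read at 0, 8, 16, 24, 32, 40 h.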

[8] = A CellTox Green Cytotoxicity Assay to monitor cytotoxicity in HepG2 cells - 24 hour (AID 1224878); note: nearly all actives have a fitted effect of over 45% in size
How it was run: as §4

[9] = A CellTox Green Cytotoxicity Assay to monitor cytotoxicity in HepG2 cells - 40 hour (AID 1224879); note: nearly all actives have a fitted effect of over 40% in size
How it was run: as §4

[10] = qHTS RealTime-Glo MT Cell Viability Assay in HEK293 cells - 0 hour (AID 1224880)
How it was run: as §3

[11] = A CellTox Green Cytotoxicity Assay to monitor cytotoxicity in HEK293 cells - 32 hour (AID 1224881); note: nearly all actives have a fitted effect of over 40% in size
How it was run: as §2

[12] = A CellTox Green Cytotoxicity Assay to monitor cytotoxicity in HepG2 cells - 0 hour (AID 1224882); note: nearly all actives have a fitted effect of over 35% in size
How it was run: as §4

[13] = A CellTox Green Cytotoxicity Assay to monitor cytotoxicity in HepG2 cells - 32 hour (AID 1224883); note: nearly all actives have a fitted effect of over 50% in size
How it was run: as §4

[14] = A CellTox Green Cytotoxicity Assay to monitor cytotoxicity in HEK293 cells - 8 hour (AID 1224884); note: nearly all actives have a fitted effect of over 35% in size
How it was run: as §2

[15] = qHTS RealTime-Glo MT Cell Viability Assay in HEK293 cells - 24 hour (AID 1224886); note: top concentration of the series differs between compounds; nearly all actives have a fitted effect of over 50% in size
How it was run: (§6)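 Tox21 10K qHTS, HEK293, 600 cells/well, RealTime-Glo reagent co-dispensed with cells; 5 h preincubation, compound by pintool, 37 C, luminescence at 0–40 h.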

[16] = qHTS RealTime-Glo MT Cell Viability Assay in HEK293 cells - 8 hour (AID 1224887)
How it was run: as §3

[17] = A CellTox Green Cytotoxicity Assay to monitor cytotoxicity in HEK293 cells - 16 hour (AID 1224888); note: nearly all actives have a fitted effect of over 35% in size
How it was run: as §2

[18] = qHTS RealTime-Glo MT Cell Viability Assay in HepG2 cells - 0 hour (AID 1224889); note: nearly all actives have a fitted effect of over 50% in size
How it was run: as §5

[19] = qHTS RealTime-Glo MT Cell Viability Assay in HEK293 cells - 16 hour (AID 1224872)
How it was run: as §6

[20] = qHTS RealTime-Glo MT Cell Viability Assay in HepG2 cells - 16 hour (AID 1224885); note: nearly all actives have a fitted effect of over 50% in size
How it was run: as §5
% is set by controls: 0 for no effect and ±100 for the full control effect.

CCCc1ccc(N)cc1
inactive: Potency [1] | Potency [2] | outcome [3] | max response [4] -1.79% | Potency [5] | Potency [6] | Potency [7] | Potency [8] | Potency [9] | outcome [10] | Potency [11] | Potency [12] | Potency [13] | Potency [14] | Potency [15] | Potency [16] | Potency [17] | Potency [18]

NCCNC(=O)c1ccc(Cl)cn1
inactive: Potency [1] | Potency [2] | Potency [19] | Potency [5] | Potency [6] | Potency [8] | Potency [9] | outcome [10] | Potency [11] | Potency [12] | Potency [13] | Potency [14] | outcome [20] | Potency [15] | Potency [16] | Potency [17] | Potency [18]

NS(=O)(=O)c1cc(C2(O)NC(=O)c3ccccc32)ccc1Cl (stereo unspecified)
inactive: Potency [1] | Potency [2] | outcome [3] | max response [4] 1% | Potency [5] | Potency [6] | Potency [8] | Potency [9] | outcome [10] | Potency [11] | Potency [12] | Potency [13] | Potency [14] | outcome [20] | Potency [15] | Potency [16] | Potency [17] | Potency [18]

c1ccc(SCCSc2ccccc2)cc1
inactive: Potency [1] | Potency [2] | outcome [3] | max response [4] 6.54% | Potency [5] | Potency [6] | Potency [7] | Potency [8] | Potency [9] | outcome [10] | Potency [11] | Potency [13] | Potency [14] | outcome [20] | Potency [15] | Potency [16] | Potency [17] | Potency [18]

O=C(O)/C=C/c1ccc(/C=C/C(=O)O)cc1
inactive: Potency [1] | Potency [2] | Potency [19] | max response [4] 3.8% | Potency [6] | Potency [7] | Potency [8] | Potency [9] | outcome [10] | Potency [11] | Potency [12] | Potency [13] | Potency [14] | Potency [15] | Potency [16] | Potency [17] | Potency [18]

CC(C)(C)CC(C)(C)N
inactive: Potency [1] | Potency [2] | Potency [19] | max response [4] 11.1% | Potency [6] | Potency [7] | Potency [8] | Potency [9] | outcome [10] | Potency [11] | Potency [12] | Potency [13] | Potency [14] | outcome [20] | Potency [15] | Potency [16] | Potency [17] | Potency [18]

O=c1[nH]c(=O)n([C@H]2O[C@H](CO)[C@@H](O)[C@@H]2O)cc1/C=C\Br
inactive: Potency [1] | Potency [2] | Potency [19] | Potency [5] | Potency [6] | Potency [7] | Potency [8] | Potency [9] | outcome [10] | Potency [11] | Potency [12] | Potency [13] | Potency [14] | outcome [20] | Potency [15] | Potency [16] | Potency [17] | Potency [18]

COC(=O)[C@H]1[C@H]2C[C@@H]3c4[nH]c5cc(OC)ccc5c4CCN3C[C@H]2C[C@@H](OC(=O)COc2ccc(OC)cc2)[C@@H]1OC
inactive: Potency [1] | Potency [2] | outcome [3] | max response [4] 6.2% | Potency [5] | Potency [6] | Potency [7] | Potency [8] | Potency [9] | outcome [10] | Potency [11] | Potency [12] | Potency [13] | Potency [15] | Potency [16] | Potency [17] | Potency [18]

O=C(CCOCCOCCOCCOCCC(=O)Nc1c(I)cc(I)c(C(=O)O)c1I)Nc1c(I)cc(I)c(C(=O)O)c1I
inactive: Potency [1] | Potency [2] | outcome [3] | max response [4] -0.881% | Potency [5] | Potency [6] | Potency [7] | Potency [8] | Potency [9] | Potency [11] | Potency [12] | Potency [13] | Potency [14] | outcome [20] | Potency [15] | Potency [16] | Potency [17] | Potency [18]

O=S(=O)(O)c1ccccc1O
inactive: Potency [1] | Potency [2] | Potency [19] | max response [4] 8.61% | Potency [5] | Potency [6] | Potency [7] | Potency [8] | Potency [9] | Potency [11] | Potency [12] | Potency [13] | Potency [14] | outcome [20] | Potency [15] | Potency [16] | Potency [17] | Potency [18]

NCC[C@H](O)C(=O)N[C@@H]1C[C@H](N)[C@@H](O[C@H]2O[C@H](CN)[C@@H](O)[C@H](O)[C@H]2O)[C@H](O)[C@H]1O[C@H]1O[C@H](CO)[C@@H](O)[C@H](N)[C@H]1O
inactive: activity change, negative = cytotoxic [1] -0.912% [at 0.29 µM] | cytotoxicity increase [2] -3.46% [at 0.29 µM] | viability change, negative = cytotoxic [3] -0.5% [at 0.29 µM] | max response [4] 5.14% | activity change [5] 2.36% [at 0.29 µM, stronger effect = higher value] | cytotoxicity increase [6] -3.16% [at 0.29 µM] | activity change, negative = cytotoxic [7] -1.54% [at 0.29 µM] | cytotoxicity [8] -1.2% [at 0.29 µM] | cytotoxicity increase [9] -4.11% [at 0.29 µM] | cytotoxicity increase [11] 0.628% [at 0.29 µM] | cytotoxicity [12] -4.16% [at 0.29 µM] | cytotoxicity increase [13] -0.727% [at 0.29 µM] | cytotoxicity increase [14] -8.01% [at 0.29 µM] | activity change, negative = cytotoxic [20] 3.3% [at 0.29 µM] | activity change, negative = cytotoxicity [15] 4.59% [at 0.29 µM] | activity change, negative = cytotoxicity [16] 2.61% [at 0.29 µM] | activity change [17] 0.183% [at 0.29 µM, stronger effect = higher value] | activity change, negative = cytotoxicity [18] 7.1% [at 0.29 µM]

CCO[Si](CCCN=C=O)(OCC)OCC
inactive: Potency [1] | Potency [2] | outcome [3] | max response [4] 0.0382% | Potency [5] | Potency [6] | Potency [7] | Potency [8] | Potency [9] | outcome [10] | Potency [11] | Potency [12] | Potency [13] | Potency [14] | outcome [20] | Potency [15] | Potency [16] | Potency [17] | Potency [18]

c1ccc2cnncc2c1
inactive: Potency [1] | Potency [2] | Potency [19] | max response [4] 12.8% | Potency [6] | Potency [8] | Potency [9] | outcome [10] | Potency [11] | Potency [12] | Potency [13] | Potency [14] | Potency [15] | Potency [16] | Potency [17]

FC(F)(F)C(F)(F)C(F)(F)C(F)(F)C(F)(F)C(F)(F)C(F)(F)C(F)(F)C(F)(F)C(F)(F)F
inactive: activity change, negative = cytotoxic [1] -1.18% [at 6.97 µM] | cytotoxicity increase [2] -18% [at 6.97 µM] | activity change, negative = cytotoxicity [19] -4.72% [at 6.97 µM] | cytotoxicity increase [6] 1.39% [at 6.97 µM] | activity change, negative = cytotoxic [7] -2.37% [at 6.97 µM] | cytotoxicity [8] 4.69% [at 6.97 µM] | cytotoxicity increase [9] 1.66% [at 6.97 µM] | activity change, negative = cytotoxicity [10] -21.9% [at 6.97 µM] | cytotoxicity increase [11] -14.9% [at 6.97 µM] | cytotoxicity [12] 4.39% [at 6.97 µM] | cytotoxicity increase [13] 1.61% [at 6.97 µM] | cytotoxicity increase [14] 4.13% [at 6.97 µM] | activity change, negative = cytotoxic [20] 3.86% [at 6.97 µM] | activity change, negative = cytotoxicity [15] -12.9% [at 6.97 µM] | activity change, negative = cytotoxicity [16] -20.1% [at 6.97 µM] | activity change [17] -9% [at 6.97 µM, stronger effect = higher value] | activity change, negative = cytotoxicity [18] 12.4% [at 6.97 µM]
